Laboratory results from PubChem BioAssay (NCATS).
Several values for one entry are separate records, joined by “and”; a condition that tells them apart may be missing. Equal entries are not always repeated. Inconclusive results are not listed. Some structures have more than one record in an assay (separate samples or runs), and their calls can disagree. Activity calls are given as the source filed them. The call rests on the fitted dose curve; in most records, active means well fitted cell-killing curve with a large enough effect; inconclusive means small, poorly fitted or top-dose-only effect, or effect the other way; inactive means no such curve, though single readings can be large or run the other way.

Experiment: Viability qHTS for spleen associated tyrosine kinase inhibitor (SYKi) drug resistant MV4-11 cells (AID 1963824); further: nearly all actives have a fitted effect of over 35% in size
Details: SYKi-resistant MV4-11 viability, CellTiter-Glo, 72 h; series mostly up to 45 µM; viability, % of control: at the top concentration
In short: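 SYK inhibitor-resistant MV4-11 AML cells, 500 per well, added to predispensed compounds and incubated 72 hr at 37 C, 5% CO2. Viability measured by CellTiter-Glo luminescence after 10 min at room temperature.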
Potency means the concentration at half of the fitted maximal effect.

Row | SMILES | Potency | viability, % of control
1 | Cc1onc(-c2c(F)cccc2Cl)c1C(=O)N[C@@H]1C(=O)N2[C@@H]1SC(C)(C)[C@@H]2C(=O)O | 13 µM (active) | 
2 | CCC(C)C(=O)O[C@H]1[C@@H](O[C@H]2O[C@H](CO)[C@@H](O)[C@H](O)[C@H]2O)O[C@H](CO)[C@@H](O)[C@@H]1O (stereo partly specified) |  | 74.1% [at 17.3 µM] (inactive)
3 | Cc1cc(C)c(CNC(=O)c2cc(-c3ccc(CN4CCOCC4)cc3)cc3c2cnn3C2CCCC2)c(=O)[nH]1 | inactive and 14.8 µM (active) | 
4 | C=C1CC23CC1(O)CCC2C1=CC2OC(=O)C(C)(C2O)C1C3C(=O)O (stereo unspecified) |  | 98.5% (inactive)
5 | O=C(O)C(O[C@@H]1O[C@H](CO[C@@H]2O[C@H](CO)[C@@H](O)[C@H](O)[C@H]2O)[C@@H](O)[C@H](O)[C@H]1O)c1ccccc1 (stereo partly specified) |  | 110% [at 17.3 µM] (inactive)
6 | C/C=C/C=C/C=C/C(=O)O[C@@H]1[C@@H](OC)C2=C(C(=O)N(C(C)C(=O)O)C2)[C@@]2(C)CCCC(C)(C)[C@H]12 (stereo partly specified) |  | 70.3% [at 17.3 µM] (inactive)
7 | CC[C@H](C)/C=C(C)/C=C/C1=CC2=C(Cl)C(=O)[C@](C)(O)[C@H](OC(C)=O)[C@H]2CO1 | 7.18 µM (active) | 
8 | CC(=O)O[C@H]1[C@H](O[C@H]2[C@@H]3C=CO[C@@H](O[C@@H]4O[C@H](CO)[C@@H](O)[C@H](O)[C@H]4O)[C@@H]3[C@@]3(CO)O[C@@H]23)O[C@@H](C)[C@H](OC(=O)/C=C/c2ccccc2)[C@H]1OC(=O)/C=C/c1ccccc1 |  | 83.3% [at 9.25 µM] (inactive)
9 | CC1(C)C[C@H](O)C[C@@]2(C)[C@H]1[C@H](O)C=C1COC(=O)[C@@]12O |  | 73.7% (inactive)
10 | CC(/C=C/C1(O)C(C)CC(O)CC1(C)C)OC1OC(CO)C(O)C(O)C1O (stereo unspecified) |  | 98.6% (inactive)
11 | CN1CCN(C(=O)c2ccc3cc(CCNc4ncnc5ccc(C#N)cc45)ccc3c2)CC1 | 0.461 µM (active) | 
